Compound activity as filed in PubChem BioAssay.
TRHR agonist = TRH receptor (human) agonism. activation, % at 2 µM. TRHR cells, calcium flux fluo-8, FDSS agonist mode. P34981. actives 0.18% (n = 360,000); note: 0% is about no effect
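In this calcium-flux screen, cells bearing human TRHR are dye-loaded with fluo-8, baselined for 10 cycles, then exposed to library compounds; positive kinetic calcium responses during the agonist phase mark hits, with TRH as control.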
D1 agonist = human D1 receptor agonism; HEK293 T-REx D1 cells, calcium flux, agonist mode; activation, % at 2 µM; actives 1% (n = 360,000); note: 0% is about no effect
Target sequence (P21728 whole entry, looked up): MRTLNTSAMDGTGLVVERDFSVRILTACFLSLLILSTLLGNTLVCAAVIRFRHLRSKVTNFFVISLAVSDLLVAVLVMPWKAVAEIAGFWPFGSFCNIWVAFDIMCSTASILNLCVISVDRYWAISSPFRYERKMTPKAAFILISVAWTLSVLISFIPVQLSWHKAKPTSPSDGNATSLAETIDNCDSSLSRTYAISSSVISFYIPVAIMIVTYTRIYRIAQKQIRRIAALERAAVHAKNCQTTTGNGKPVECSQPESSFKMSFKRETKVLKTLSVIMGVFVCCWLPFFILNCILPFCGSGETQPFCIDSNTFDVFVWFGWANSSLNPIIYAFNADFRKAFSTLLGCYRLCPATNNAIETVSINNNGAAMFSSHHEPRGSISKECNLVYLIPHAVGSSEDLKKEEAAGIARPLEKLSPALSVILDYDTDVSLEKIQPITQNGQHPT
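Agonism was scored from calcium flux recorded over 180 s (1 read/s) after pintool compound addition, following a 10-cycle baseline. Cells were inducible force-coupled HEK293 TREx D1, plated overnight at 30 C and loaded with no-wash calcium dye.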
TRHR enhancer = allosterically enhances the human TRH receptor; enhancement, % at 2 µM; P34981; actives 0.66% (n = 360,000); TRHR cells, fluo-8 calcium fluorescence, EC20 TRH enhancement; in the data active = enhancement above about 30%; note: 0% is about no effect
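TRHR-expressing cells loaded with fluo-8 calcium dye were read kinetically (ex 480/em 530) during compound addition, then stimulated with an EC20 of TRH (10 nM final). Enhancement of the Gq-mediated intracellular calcium response was scored.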
D1 antag = antagonists of human D1 dopamine receptor; P21728; HEK293 TREx D1 cells, calcium flux, dopamine EC80; hits give low values; activity change, negative = inhibition, % at 10 µM; actives 3.2% (n = 360,000); in the data active = activity change below about -30%; note: % is set by controls: 0 for no effect and ±100 for the full control effect
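Cells carrying a force-coupled, tetracycline-inducible human D1 receptor report calcium flux. Each well gets a 10 s baseline, compound with 180 s monitoring, then an EC80 dopamine stimulus with a second 180 s kinetic read.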
D1 potentiator = human D1 dopamine receptor positive modulation. HEK293 TREx D1 cells, calcium flux, dopamine EC20 potentiation. potentiation, % at 10 µM. actives 0.036% (n = 360,000); in the data active = potentiation above about 30%; note: 0% is about no effect
Starred values were filed as active, the others as inactive. Compounds with a hit are over-represented: about 4.6% of the library has one in this group of screens. Cut-off read from the data, not from the text of the source, unless noted: active = activation above about 30%; inactive = the rest.

Results for COc1ccccc1Sc1ccccc1CC(C)N (stereo not given) ?
TRHR agonist: -0.8; D1 agonist: 60.0*; TRHR enhancer: 8.3; D1 antag: -24.7; D1 potentiator: -1.1

Results for Cc1nnc(NC(=O)c2cccn(Cc3ccc(Cl)cc3)c2=O)s1 ?
TRHR agonist: 0.2; D1 agonist: 0.7; TRHR enhancer: -8.5; D1 antag: 4.7; D1 potentiator: 0.8

What do the screens show for `COc1ccc(NC(=O)CN2C(=O)C(C)N=C(c3ccccc3F)c3cc(Cl)ccc32)c(OC)c1` (stereo not given)?
TRHR agonist: -1.1; D1 agonist: 1.4; TRHR enhancer: 0.4; D1 antag: 4.3; D1 potentiator: 6.1

How did COc1ccc2c(c1O)-c1c(OC)c(OC)cc3c1[C@H](C2)N(C)CC3 do in these assays?
TRHR agonist: 0.2; D1 agonist: -0.3; TRHR enhancer: 2.3; D1 antag: -62.7*; D1 potentiator: -6.3

What do the screens show for `Cc1cccc(-n2c(O)c(/C=N/Nc3nc4c(c(=O)n(C)c(=O)n4C)n3C)c(=O)[nH]c2=S)c1`?
TRHR agonist: 1.1; D1 agonist: 4.7; TRHR enhancer: 4.2; D1 antag: -5.4; D1 potentiator: -4.0

How did O=C1C2CCCC1C(N1CCCCC1)CC2 (stereo not given) do in these assays?
TRHR agonist: 1.1; D1 agonist: 2.6; TRHR enhancer: 5.2; D1 antag: 4.8; D1 potentiator: -9.4

What do the screens show for `Clc1ccc2c(c1)C(OC1CN3CCC1CC3)c1ccccc1CS2` (stereo not given)?
TRHR agonist: 0.8; D1 agonist: 34.9*; TRHR enhancer: 7.0; D1 antag: -50.2*; D1 potentiator: -8.2

What do the screens show for `FC(F)(F)c1ccc(CN2CCNCC2)cc1`?
TRHR agonist: 0.2; D1 agonist: 1.4; TRHR enhancer: -4.7; D1 antag: 7.6; D1 potentiator: 3.9

Results for Fc1ccc2c(c1)nnn2C1CCN(Cc2ccccc2)CC1 ?
TRHR agonist: -1.0; D1 agonist: 0.9; TRHR enhancer: 0.0; D1 antag: -33.2*; D1 potentiator: -19.6

How did Cn1c(=O)n(C)c2cc(CNCCc3ccc(F)cc3)ccc21 do in these assays?
TRHR agonist: 0.8; D1 agonist: 7.6; TRHR enhancer: -3.8; D1 antag: 2.2; D1 potentiator: -1.1

What do the screens show for `CC(N)Cc1cn(Cc2ccccc2)c2ccccc12` (stereo not given)?
TRHR agonist: 2.0; D1 agonist: 46.9*; TRHR enhancer: 4.3; D1 antag: 4.0; D1 potentiator: -6.5

What do the screens show for `COc1cc(CN2CCN(c3cc(C)ccc3C)CC2)ccc1O`?
TRHR agonist: -0.2; D1 agonist: 7.0; TRHR enhancer: 6.0; D1 antag: -88.6*; D1 potentiator: -8.2

Results for CC(N)Cc1ccccc1Sc1ccc(O)cc1 (stereo not given) ?
TRHR agonist: 0.4; D1 agonist: 18.6; TRHR enhancer: 6.4; D1 antag: -3.2; D1 potentiator: -5.2

What do the screens show for `Cc1cccc(OCC(=O)N2CCN(Cc3cc(=O)n4nc(-c5ccccc5Cl)sc4n3)CC2)c1`?
TRHR agonist: 0.1; D1 agonist: -0.1; TRHR enhancer: -6.6; D1 antag: 7.8; D1 potentiator: -2.0

What do the screens show for `Cc1ccccc1-n1c(O)c(/C=N/Nc2nc3c(c(=O)n(C)c(=O)n3C)n2C)c(=O)[nH]c1=S`?
TRHR agonist: 1.0; D1 agonist: 2.2; TRHR enhancer: -1.4; D1 antag: -59.5*; D1 potentiator: -3.4

What do the screens show for `Cc1ccccc1-n1nc(C)c2c1NC(=O)CSC2c1ccc(N(C)C)cc1` (stereo not given)?
TRHR agonist: -0.1; D1 agonist: 4.5; TRHR enhancer: -5.2; D1 antag: 6.1; D1 potentiator: -1.6

What do the screens show for `FC(F)(F)c1cccc(N2CCNCC2)c1`?
TRHR agonist: 0.4; D1 agonist: 4.4; TRHR enhancer: -0.3; D1 antag: -31.9*; D1 potentiator: -3.1

How did Cc1ccc(CNC(=O)CCCn2c(=O)c3sccc3n(CC(=O)Nc3c(C)cccc3C)c2=O)cc1 do in these assays?
TRHR agonist: -1.9; D1 agonist: -2.3; TRHR enhancer: -3.7; D1 antag: 1.8; D1 potentiator: 0.8

Results for COc1cc2c(cc1OC)CN(c1ccc([N+](=O)[O-])c(C(F)(F)F)c1)CC2 ?
TRHR agonist: 0.3; D1 agonist: 3.4; TRHR enhancer: 36.5*; D1 antag: -18.3; D1 potentiator: -8.0
